Most compounds without a hit are left out; they make up all but 7.5% or so of the library.
Rab9 promoter act – Rab9 promoter activation; Potency, µM (doses to about 9.22 µM), for inactives: at the highest dose activation, negative = inhibition, usual class: activators; 2.8% of 320,000 active; Huh7 Rab9 promoter-luciferase reporter, luminescence, 24 h; AID 485297; further: % of control where 0% means no effect; nearly all actives have a fitted effect of over 60% in size
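Cells were plated at 1500 per well in reduced-serum medium with 10% FBS and left 2 h. Compound in DMSO was then added for 24 h at 37 °C. Reporter signal was read by luminescence after 10 min with luciferase detection reagent.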
Luc counter – counter-screen: inhibitors of Kinase-Glo firefly luciferase; Q27757; Kinase-Glo luciferase, ATP luminescence, 8 min; Potency, µM (titrated, usually from 38.3 µM), for inactives: top-dose activity change, negative = inhibition, hits mostly inhibitors; 0.28% of 200,000 active; AID 1379; further: on the % scale 0 is the no-effect control and ±100 the full control effect; nearly all actives have a fitted effect of over 60% in size
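Compounds were added to a substrate mix at pH 7.2 (50 mM imidazole, 10 uM ATP, within the enzyme's linear range), followed by Kinase-Glo detection reagent; luminescence was measured after 8 minutes at ambient temperature.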
FLuc counter – firefly luciferase modulation, counter-screen for miR-21 project; P08659; purified FLuc, Km substrates, luminescence inhibition; Potency, µM (doses to about 57.5 µM), for inactives: at the top dose activity change, negative = inhibition, hits mostly inhibitors; 6.9% of 360,000 active; AID 588342;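 further: plate controls were vehicle for no effect and reference inhibitor for full effect; nearly all actives have a fitted effect of over 55% in size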
Target sequence (P08659 whole entry, looked up): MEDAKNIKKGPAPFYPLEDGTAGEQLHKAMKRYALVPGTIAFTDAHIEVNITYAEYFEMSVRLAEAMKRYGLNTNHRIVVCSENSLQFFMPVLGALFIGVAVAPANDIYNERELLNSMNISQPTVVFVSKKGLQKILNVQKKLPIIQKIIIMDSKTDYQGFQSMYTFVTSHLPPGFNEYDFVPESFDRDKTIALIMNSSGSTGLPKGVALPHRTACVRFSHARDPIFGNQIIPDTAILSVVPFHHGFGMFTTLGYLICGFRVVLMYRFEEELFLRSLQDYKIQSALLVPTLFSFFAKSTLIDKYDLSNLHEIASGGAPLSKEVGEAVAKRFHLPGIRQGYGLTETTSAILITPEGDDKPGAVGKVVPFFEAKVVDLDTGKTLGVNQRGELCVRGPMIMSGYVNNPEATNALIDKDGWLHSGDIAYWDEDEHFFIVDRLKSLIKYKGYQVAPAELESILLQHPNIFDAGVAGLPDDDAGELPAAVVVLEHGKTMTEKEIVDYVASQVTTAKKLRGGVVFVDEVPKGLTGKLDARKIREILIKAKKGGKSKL
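Purified P. pyralis luciferase (10nM final) with 10uM D-luciferin and 10uM ATP (Km levels) in 50mM Tris acetate pH 7.5, 10mM Mg acetate, 0.01% Tween-20, 0.05% BSA; qHTS 6-point titration, ~60 µM downward; luminescence read.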
ELG1 genotox – genotoxicity induction in ELG1-luciferase HEK293T cells | HEK293T ELG1-luciferase reporter, luminescence, 16 h | 1.3% of 330,000 active | AID 504466 | Potency, µM (titrated, usually from 46 µM), without a hit: at the top dose activity change, positive = activation, most hits filed as activators; further: % of control where 0% means no effect; nearly all actives have a fitted effect of over 60% in size
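Reporter readout depends on ELG1 protein level, which increases with genetic stress. After 16 hr compound exposure at 37 °C, luciferase activity was quantified using ONE-Glo.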
SMN2 splice enh – SMN2 splice variant enhancement; HEK293 SMN2-luciferase splicing reporter, luminescence, 30-36 h; Potency, µM (titrated, usually from 46.1 µM), without a hit: at the highest dose activity change, positive = activation, usual class: activators; 2.8% of 210,000 active; further: % of control where 0% means no effect; nearly all actives have a fitted effect of over 55% in size
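qHTS luciferase splicing reporter: luminescence rises when SMN2 exon 7 is included in transfected HEK293 cells. Compound exposure lasted 30-36 h at 37C, with 4.5 mM final sodium butyrate as control, followed by a ONE-Glo read.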
NPC1 prom act – NPC1 promoter activation; Huh7 NPC1 promoter luciferase reporter, 24 h; Potency, µM (doses to about 9.22 µM), without a hit: at the top dose activation, usual class: activators; 2.4% of 320,000 active; further: % of control where 0% means no effect; nearly all actives have a fitted effect of over 60% in size
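Luminescence read-out of NPC1 promoter-driven luciferase in stably transfected Huh7 cells; compounds delivered in DMSO and left 24 h at 37C, 5% CO2, qHTS titration format.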
Active calls of the source: *; u = inconclusive; x = not tested or not shown. The call rests on the fitted dose curve; in most records, active means well fitted curve in the direction sought with a large enough effect; inconclusive means small, poorly fitted or top-dose-only effect, or another doubt; inactive means no such curve, though single readings can be large; an effect the other way counts as inactive or inconclusive. Potency means the concentration at half of the fitted maximal effect.

SMILES	Rab9 promoter act	Luc counter	FLuc counter	ELG1 genotox	SMN2 splice enh	NPC1 prom act
C/C(=N/OC(=O)c1ccccc1Br)c1ccc(C)cc1	17.1%	x	2.69µM*	u	x	17.8%
COc1ccccc1N/N=C/c1c(CO)cnc(C)c1O	-6.1%	-0.9%	13.5µM*	8.2%	-11.6%	-2.8%
O=c1c(-c2ccccc2)nc2cnc(N3CCOCC3)nc2n1-c1ccccc1	x	0.3%	x	x	2.9%	x
Cc1nc2ccc(-c3nc4ccccc4o3)cc2[nH]1	0.447µM*	-11.6%	2.39µM*	u	u	0.708µM*
COC(=O)CSc1nc2ccc(N)cc2s1	-1.5%	-3.2%	26.9µM*	-1.6%	1.2%	-0.2%
COc1ccc(NC(=O)CSc2c3c(nc4ccc(Cl)cc24)CCCC3)cc1Cl	x	x	-2.6%	x	-3.9%	x
Cc1ccc(NC(=O)Nc2ccc3nc(N4CCN(C)CC4)cc(C)c3c2)cc1F	x	x	-1.6%	x	x	x
CCc1ccc(C(=O)COC(=O)CNC(=O)C2CCCCC2)cc1	24.9%	x	0.849µM*	3.2%	x	-1.1%
O=C(Nc1ccccc1Br)c1ccc(OC(=S)N2CCOCC2)cc1	-2.3%	-1.5%	-5.6%	-4.4%	x	-6.6%
CCOc1ccc(Cc2nc(-c3nonc3N)no2)cc1OCC	10.0%	2.7%	1.6%	2.5%	10.3%	8.1%
CCCCc1cc(=O)oc2cc(OC(C)C(=O)NCCN3CCOCC3)c(Cl)cc12 (centres undefined)	-1.2%	x	4.3%	1.9%	x	-1.7%
COc1ccc(-c2nc(CS(=O)(=O)CC(=O)NCCCN3CCN(C)CC3)c(C)o2)cc1	8.6%	x	-6.1%	-2.8%	x	0.8%
C#CCN1C(=O)C2(OCCO2)c2ccccc21	2.8%	x	0.8%	0.4%	x	1.1%
Cn1ccc(C(=O)Nc2sc3c(c2C(N)=O)CCCCC3)n1	0.501µM*	x	0.601µM*	0.461µM*	x	1µM*
COc1ccc(N2CCN(S(=O)(=O)CCNC(=O)Cc3ccc(OC)c(OC)c3)CC2)cc1	x	x	-2.4%	x	x	x
Cc1ccc(Nc2nc(N)nc(CSc3nccn3C)n2)cc1	1.58µM*	-1.8%	9.53µM*	2.91µM*	12.6µM*	2.51µM*
Cc1ccc(OCC(=O)N(Cc2ccco2)Cc2ccco2)cc1C	x	x	-17.9%	x	-5.6%	x
COCc1cc(C)nc2sc(C(=O)Nc3ccccc3F)c(N)c12	26.3%	x	19µM*	14.9%	x	23.1%
CCOc1ccc(C(=O)O/N=C(\N)c2ccccn2)cc1	0.501µM*	x	0.0849µM*	u	x	0.1µM*
Cn1ncc(Cl)c1C(=O)N1CCC(Cc2ccccc2)CC1	-4.6%	x	-1.4%	-1.7%	x	1.7%
CC(=Nc1ccc(Br)cc1)c1sc2ccccc2c1O	3.16µM*	x	1.35µM*	3.66µM*	x	3.16µM*
Cc1nc(SCC(=O)c2ccc(Cl)s2)c2oc3ccccc3c2n1	u	4.3%	9.53µM*	-0.4%	12.3%	u
COc1ccccc1/C=C/C(=O)Nc1ccc(S(=O)(=O)Nc2cc(C)on2)cc1	3.1%	x	23.9µM*	14.4%	x	-0.8%
O=C(O)c1ccc(/C=N/Nc2nc3ccccc3[nH]2)cc1	9.1%	x	u	-0.7%	x	12.9%
COc1ccc(C)cc1NC(=O)C1CCN(C(=O)c2ccc(C(C)(C)C)cc2)CC1	20.6%	x	u	8.3%	x	10.1%
SMILES	Rab9 promoter act	Luc counter	FLuc counter	ELG1 genotox	SMN2 splice enh	NPC1 prom act
COc1ccc(-c2cc(C(=O)OCC(=O)N(C)C)c3ccccc3n2)cc1	23.2%	2.6%	9.53µM*	-1.4%	u	4.3%
O=C(CNC(=O)c1ccc(Cl)cc1Cl)NCC1CCCO1 (centres undefined)	12.3%	x	23.9µM*	2.2%	x	11.1%
Cc1ccc2nc(-c3ccccc3)cc(C(=O)Nc3cccnc3)c2c1	-1.6%	x	x	-2.8%	x	0.0%
CC(=O)c1cccc(NC(=O)c2cc3nc(C)cc(C)n3n2)c1	2µM*	1.7%	7.57µM*	8.2µM*	12.6µM*	u
Cc1c(C(N)=O)sc2nc(-c3ccccc3)cn12	u	-0.5%	19µM*	u	29.9%	u
O=C1Nc2ccccc2N(O)N1c1cc(-c2ccc(Cl)cc2)[nH]n1	-3.9%	1.4%	8.49µM*	-3.5%	-5.4%	0.0%
Cc1ccn2cc(-c3cccc([N+](=O)[O-])c3)nc2c1	u	u	0.675µM*	0.461µM*	1.78µM*	0.562µM*
COCCNC(=O)C(c1ccncc1)N(Cc1ccccc1)C(=O)Cn1nnc2ccccc21 (centres undefined)	u	-2.7%	u	-0.2%	12.6µM*	u
CCn1c(C)nnc1SCC(=O)Nc1ccc(N2CCOCC2)cc1	4.2%	x	u	1.0%	x	2.4%
CCC(=O)NCCc1nc2cc(NC(=O)c3ccc(OC)cc3)ccc2n1C	u	-3.4%	16.9µM*	8.91µM*	12.6µM*	u
CNc1c(NC(=O)c2ccc(OC)c(OC)c2)c(=O)oc2ccccc12	x	x	5.5%	x	4.0%	x
CCOC(=O)c1c(C)nc2c(C)cccn12	-5.6%	-3.0%	1.8%	7.4%	-58.4%	0.3%
CC(Oc1ccc(C#N)cc1)C(=O)NC1CCCC1 (centres undefined)	-1.3%	x	0.0%	1.2%	x	-0.4%
CCOC(=O)c1c(C)nc2c3ccccc3ccn12	2.24µM*	-14.2%	3.79µM*	4.11µM*	12.6µM*	18.0%
O=C(/C=C/c1ccccc1Cl)Nc1cccnc1	1.78µM*	x	1.35µM*	4.11µM*	x	1.12µM*
C=C(C#N)C(=O)OCC	x	x	x	x	-8.8%	x
COc1ccc(C(=O)N/N=C/c2cc3ccccc3[nH]c2=S)cc1	9.0%	-5.9%	u	0.4%	-17.4%	3.6%
COc1ccc(NC(=O)COC(=O)c2ccccc2SCC(=O)N2CCCC2)cc1	-2.8%	x	u	u	x	1.3%
Cc1cccc(C)c1OCc1cc(C(=O)N2CCC(c3ccncc3)CC2)no1	0.7%	x	13.5µM*	9.7%	x	5.7%
Cc1ccc(-c2nc(SCC(=O)N(C)c3c(N)n(Cc4ccccc4)c(=O)[nH]c3=O)n[nH]2)cc1	2.9%	x	-18.2%	4.9%	x	1.2%
Cc1cc(C)nc(NC(=O)c2cc(-c3ccc(C)s3)nc3ccccc23)c1	-3.8%	-5.6%	u	-12.6%	-25.6%	-3.5%
O=C(Nc1nc(-c2ccccc2)cs1)c1ccc2c(=O)n3c(nc2c1)CCCCC3	-18.0%	x	12µM*	-19.2%	x	-14.9%
O=C(Nc1ccc(C(=O)N2CCN(c3ccccc3)CC2)cc1)c1nsc2ccccc12	x	x	5.36µM*	x	x	x
CCc1ccc(-c2csc(NC(=O)COC(=O)CCc3nc4ccccc4s3)n2)cc1	3.16µM*	-0.5%	u	u	5.62µM*	2.82µM*
CCN(CC)C(=O)CSc1ncnc2c1nnn2-c1ccc(OC)cc1	0.6%	-7.6%	u	4.1%	-26.7%	-1.8%
COc1ccc(NC(=O)c2cc3c(-c4ccc(OC)c(OC)c4)nn(C)c3s2)cc1OC	-1.3%	-0.8%	10.7µM*	-2.0%	3.5%	0.0%

Screening results (PubChem BioAssay)
